mHTT CaM bind – inhibitors of human mutant huntingtin-calmodulin interaction; P42858; AlphaScreen His-mHTT/GST-CaM binding, luminescence; inhibition, % at 15 µM; 190,000 compounds, 3.6% hits;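 further: 0% = both proteins with DMSO and 100% = one protein alone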
Pf apPOL block – Pf-apPOL DNA polymerase inhibition | Recombinant Pf-apPOL, molecular beacon fluorescence, 1.5 h | inhibition, % at 10 µM | AID 1794808 | 210,000 compounds, 0.25% hits
An asterisk follows results filed as active; . = not tested or not shown. Hits are enriched below; roughly 3.6% of the tested compounds scored in any of these assays. No stated cut-off is given here; in the data, active means inhibition above about 50%; inactive means the rest.

SMILES | mHTT CaM bind | Pf apPOL block
Cc1cc(C)cc(C(=O)NC2CCc3[nH]c4ccc(Br)cc4c3C2)c1 (configuration not stated) | 18 | -7
Cc1ccc(OCC(O)CN2CCN(c3ccc(F)cc3)CC2)cc1C (configuration not stated) | 36 | -4
COc1cc(C=C2SC(=S)N(CCCCC(C(=O)O)N3C(=O)C(=Cc4ccc(O)c(OC)c4)SC3=S)C2=O)ccc1O (configuration not stated) | 49 | 62*
CS(=O)(=O)NC1CC2CC1CN2C(=O)c1ccccc1C(F)(F)F (configuration not stated) | -3 | -1
N#Cc1ccc(Cn2cc(/C=C3\C(=O)NC(=O)N(Cc4ccco4)C3=O)c3ccccc32)cc1 | 6 | -3
CCN(CC)CCNC1CCCc2c1[nH]c1ccc(C)cc21 (configuration not stated) | 19 | -2
COc1cccc(C(C)NC(=O)c2cc3ccccn3c2)c1 (configuration not stated) | 68* | -3
COc1c(C(=O)NC(C)c2ccccc2)sc2ccc(F)cc12 (configuration not stated) | -3 | -2
Cn1cc(S(=O)(=O)Nc2ccc(F)cc2Cl)c2cccnc21 | 69* | 93*
COc1cc(OC)cc(C2=N/C(=C\c3ccccc3OC)C(=O)O2)c1 | 7 | -2
COc1ccc(C(=O)N2CCc3c(c(C(=O)NCc4ccc(Cl)cc4)nn3C)C2)cc1 | 80* | -1
Cn1c(=O)oc2cc(S(=O)(=O)NCC3CC4CCC3C4)c(Cl)cc21 (configuration not stated) | 4 | .
Cc1cccc(NC(=O)C(=O)NCc2ccccn2)n1 | -11 | -5
CC(Oc1ccccc1)C(=O)N1CCC(n2nc(-c3ccsc3)ccc2=O)CC1 (configuration not stated) | 71* | 2
COc1ccccc1-c1cc(C(=O)NCc2ccccn2)n(C)n1 | 100* | -21
CCCC(=O)N1CCCN(C2=NS(=O)(=O)C(c3ccc(Cl)cc3)=C2C)CC1 | -8 | -2
C=CCSC1=C(C#N)C(c2cccc(Cl)c2Cl)CC(=O)N1 (configuration not stated) | 2 | 0
CCCC1(CO)CCCN1C(=O)c1ccc(C)nc1 (configuration not stated) | -5 | 1
O=C(Nc1c2c(nn1-c1ccc([N+](=O)[O-])cc1)CSC2)c1ccc(Cl)c([N+](=O)[O-])c1 | 56* | -5
COc1ccc(OC)c2c(NCCCN3CCOCC3)cc(C(F)(F)F)nc12 | 9 | 6
O=C(Nc1ccc2c(c1)OCO2)N1CC2CC(NS(=O)(=O)c3ccccc3)C1C2 (configuration not stated) | 8 | -5
COc1ccc(C(=O)N2CCCC2COc2ccc(C(=O)NC3CC3)cc2)cc1 (configuration not stated) | -6 | -1
COc1cc(OC)c(C2C(C(=O)Nc3ccc(Cl)cc3)=C(C)Nc3nnnn32)cc1OC (configuration not stated) | 30 | 3
COc1ccc(NC(=O)C2CC2)c2ncccc12 | 11 | -2
O=c1oc(-c2ccc(Cl)c([N+](=O)[O-])c2)nc2cc(Cl)ccc12 | 7 | -8
SMILES | mHTT CaM bind | Pf apPOL block
CCC(=O)N1CCc2c(C(=O)N3CCN(c4cc(C)ccc4C)CC3)cccc21 | -2 | -4
CC1=C(C(=O)Nc2ccccc2)C(c2ccc(F)cc2)n2c(s/c(=C\c3ccc(C)o3)c2=O)=N1 (configuration not stated) | 66* | -4
Cc1ccc(NC(=O)COc2ccc(Br)cc2)cc1 | -16 | 80*
Cc1cc(NS(=O)(=O)c2cccc([N+](=O)[O-])c2)ccc1O | -2 | 8
CC(=O)Nc1cccc(-c2nnc(-c3ccco3)o2)c1 | 3 | -3
COc1ccc(-c2c3c(=O)n(C)c(=O)n(C)c3cn2-c2ccccc2N)cc1 | 15 | 7
Cc1scc2nc(C(=O)NCc3ccc(F)cc3)nc(N3CCCC3)c12 | 81* | -19
CC(=O)Nc1ccc(SC[C@H](c2ccccc2)N2CCN(CCc3ccccc3)CCC2=O)cc1 | 98* | -6
Cc1ncc([N+](=O)[O-])n1CC(=O)Nc1nn(-c2ccccc2)nc1C(N)=O | -1 | -6
NNC(=O)CNC(c1cc(Br)ccc1N)c1ccccc1Cl (configuration not stated) | 20 | -2
COCCCNC(=O)c1ccc2c(c1)ncn2-c1ccc(C)c(Cl)c1 | -1 | 25
Cc1cccc(NC(c2cccnc2)c2ccc3ccc(C)nc3c2O)n1 (configuration not stated) | 90* | -6
O=c1[nH]c2ccc(Br)cc2c(-c2ccccc2)c1[N+](=O)[O-] | 8 | -8
CC(C)CCNC(=O)C1CCCN(c2cnn(Cc3ccccc3)c(=O)c2)C1 (configuration not stated) | 7 | -4
CCOC1=NN(c2ccc([N+](=O)[O-])cc2)C(=O)/C1=C/c1cccc(Cl)c1Cl | 65* | -15
CCCCN(C)C(=O)CCC1CCCN(c2cc(NCC)ncn2)C1 (configuration not stated) | -3 | -2
Cc1ccc(C)c(NC(NC(=O)c2cc([N+](=O)[O-])cc([N+](=O)[O-])c2)C(Cl)(Cl)Cl)c1 (configuration not stated) | 70* | 2
